dFosB act = activators of delta FosB homodimer, primary screen, biochemical, fluorescence polarization, TAMRA-CDK5 oligo, single point. activation, % at 25 µM. 0.99% of 340,000 active. purified delta FosB; percent of positive-control signal above neutral wells. AID 493131, 2011;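 active = mean activation above about 17%, with every replicate also reaching it, limit read from the data, passing the limit was not always enough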
Target sequence (P13346 whole entry, looked up): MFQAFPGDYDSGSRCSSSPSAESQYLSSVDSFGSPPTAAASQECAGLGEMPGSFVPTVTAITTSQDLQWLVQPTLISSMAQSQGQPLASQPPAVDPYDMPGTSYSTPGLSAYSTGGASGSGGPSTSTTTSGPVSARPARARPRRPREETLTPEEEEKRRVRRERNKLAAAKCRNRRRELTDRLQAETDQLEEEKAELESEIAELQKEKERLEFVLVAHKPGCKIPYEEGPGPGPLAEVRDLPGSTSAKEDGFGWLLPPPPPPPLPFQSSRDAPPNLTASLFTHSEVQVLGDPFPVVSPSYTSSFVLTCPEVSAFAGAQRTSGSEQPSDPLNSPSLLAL
AF4-AF9 inh = inhibitors of AF4 peptide binding to AF9, primary screen, biochemical, AlphaScreen, biotin-AF4 peptide, FLAG-AF9, single point; inhibition, % at 10 µM; 0.47% of 350,000 active; Protein AF-9 (Homo sapiens), P42568;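 active = every replicate reaching a set inhibition limit, whatever the replicate mean, cut at about 25% in these data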
RAD54 inh = inhibitors of human RAD54 branch migration, primary screen, biochemical, fluorescence, single point | DNA repair and recombination protein RAD54-like (Homo sapiens), Q92698 | RAD54 Holliday junction branch migration, FAM/BHQ fluorescence | inhibition, % at 10.4 µM | 0.14% of 360,000 active | AID 602329, 2012;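 active = mean normalized replicate activity at least 40 and at least half of replicates scoring 40 or more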;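 note: inhibitors cause a drop in the FAM fluorescence signal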
DENV2 CPE rescue = inhibitors of DENV2 cytopathic effect, primary screen, cell-based, plate reader, single concentration | DENV2-infected cells, cytopathic effect rescue | CPE inhibition, % at 9.99 µM | 1.7% of 350,000 active | AID 651640, 2012; in the data active = CPE inhibition above about 20%, passing the limit was not always enough; tested in BHK-21 cells
GSIS activator = GLuc luminescence reporter in INS-1E cells, primary screen for activators of glucose-dependent secretion of insulin. activation, % at 16.6 µM. 0.61% of 370,000 active. INS-1E GLuc reporter insulin secretion, 2-3 h;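 active = lowest replicate activation of at least 40%, so every replicate reaches that level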
RAD52 inh = RAD52 DNA annealing inhibitors, primary screen, biochemical, FRET, single point, set 2; DNA repair protein RAD52 homolog (Homo sapiens), P43351; recombinant RAD52 DNA annealing, FRET fluorescence; inhibition, % at 18.7 µM; 0.46% of 360,000 active;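 active = every replicate showing at least 50% inhibition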
Hits are given with their value; . = inactive; ? = inconclusive; / = no result given; ! = not active in a repeat. A selection: hits, their analogues and other compounds. The true share with any hit is near 3.1%.

SMILES	dFosB act	AF4-AF9 inh	RAD54 inh	DENV2 CPE rescue	GSIS activator	RAD52 inh
COc1ccccc1-c1cn(CC[C@H]2CC[C@H](NC(=O)NC(C)C)[C@H](CO)O2)nn1	/	.	.	.	.	.
CC(=O)N(C)C[C@@H]1Oc2cc(-c3ccc(C)cc3)ccc2S(=O)(=O)N([C@H](C)CO)C[C@H]1C	/	.	.	.	.	.
C[C@H]1CN([C@@H](C)CO)C(=O)c2cc(C#Cc3ccccc3)cnc2O[C@@H]1CN(C)C(=O)CN(C)C	/	.	.	.	.	.
C[C@H]1CN([C@@H](C)CO)C(=O)c2cc(NC(=O)Nc3ccccc3)ccc2O[C@@H]1CN(C)C(=O)Nc1ccc(C(F)(F)F)cc1	/	.	.	21.8	.	.
CCNC(=O)C[C@@H]1C=C[C@H](NS(=O)(=O)c2ccc(C)cc2)[C@@H](CO)O1	/	.	.	.	.	.
COc1ccc(NC(=O)N(C)C[C@H]2OCc3cnnn3CCCC(=O)N([C@@H](C)CO)C[C@H]2C)c(OC)c1	/	.	.	26!	.	.
CN(CC(=O)Nc1cccc(F)c1)C(=O)CSc1nc2ccccc2s1	.	.	/	61	.	.
CCN1CCCC(NC(=O)c2scc3c2CCCC3)C1 (stereo not drawn)	.	47	.	.	/	.
COc1cccc(C(=O)Nc2ccc3ccccc3c2)c1	.	.	.	.	.	.
Cn1c(O)c(/C=C2\C=NN=C2c2ccccc2)sc1=S	?	/	/	.	.	.
C[C@@H]1CN([C@@H](C)CO)C(=O)c2cccc(NS(=O)(=O)c3cccs3)c2O[C@@H]1CN(C)Cc1ccc(Cl)c(Cl)c1	/	.	.	.	.	.
COc1ccccc1C(=O)N1[C@@H](C(C)C)COc2cc(Br)ccc2S1(=O)=O	.	.	.	78	.	.
CC=Cc1ccc2n(c1=O)C[C@H]1[C@H](CO)[C@@H](C(=O)NCC)N(C(=O)C3CCOCC3)[C@@H]21 (mixture of isomers)	/	.	.	.	.	.
CS(=O)(=O)Nc1ccc2c(c1)[C@H]1C[C@H](CC(=O)N3CCOCC3)O[C@@H](CO)[C@H]1O2	/	.	.	.	.	.
COc1ccc(C(=O)C2CCCN(C(=O)c3n[nH]c4c3CCCC4)C2)cc1OC (stereo not drawn)	.	.	.	.	66.6	.
COc1ccc(N2CCN(CCCNC(=S)Nc3c(C)cccc3C)CC2)cc1	.	43	.	.	.	.
CCOc1cc(C2Nc3cccc4cccc(c34)N2)ccc1O	31.7	/	.	/	/	/
CCNC(=O)[C@@H]1[C@@H](CO)[C@@H]2Cn3c(ccc(-c4cccnc4)c3=O)[C@H]1N2Cc1ccccc1	/	.	.	.	.	.
O=C(C[C@H]1C[C@@H]2c3cc(NC(=O)Nc4ccccc4)ccc3O[C@@H]2[C@H](CO)O1)NCc1cccnc1	/	/	.	.	.	/
C[C@@H]1CCCCO[C@H](CN(C)C(=O)C2CCCCC2)[C@H](C)CN([C@H](C)CO)C(=O)c2cc(NC(=O)Nc3ccccc3)ccc2O1	/	.	.	.	/	.
O=C(NCCN1CCOCC1)[C@@]1(CCS(=O)(=O)c2ccccc2)N=C(c2ccc(OCCCO)cc2)O[C@H]1c1ccccc1	/	.	.	.	/	.
NC(=O)C1CCN(C2=C(NS(=O)(=O)c3ccc(Cl)cc3)C(=O)c3ccccc3C2=O)CC1	.	.	/	.	.	.
O=C(C1CC1)N1[C@@H]2CN(S(=O)(=O)c3ccccc3)c3ccccc3[C@@H]2[C@@H]1CO	/	.	.	.	.	.
N#CCCn1c2ccccc2c2nc3ccccc3nc21	.	/	.	/	40.9	/
O=C(Nc1ccc(F)cc1)N1CCCCN2[C@@H](CO)[C@H](c3ccc(-c4ccccc4F)cc3)[C@@H]2C1	/	.	.	.	/	.
SMILES	dFosB act	AF4-AF9 inh	RAD54 inh	DENV2 CPE rescue	GSIS activator	RAD52 inh
C[C@@H]1CN([C@@H](C)CO)C(=O)c2cc(NC(=O)c3ccncc3)ccc2O[C@H]1CN(C)C(=O)NC1CCCCC1	/	.	.	35.3	.	.
COc1ccc(NC(=O)N(C)C[C@H]2Oc3ccc(NS(=O)(=O)c4c(C)noc4C)cc3C(=O)N([C@@H](C)CO)C[C@H]2C)cc1	/	.	.	.	.	.
CCC(=O)N1CC2(CN(C(C)=O)C2)c2c([nH]c3cc(OC)ccc23)[C@@H]1CO	/	.	/	.	.	.
CN1/C(=C/C(=O)c2cccs2)Sc2ccccc21	.	/	56.1	/	/	/
CCCCCCCCN1C(=O)[C@H](CC(=O)NCC23CC4CC(CC(C4)C2)C3)C[C@@]2(C(=O)OCC)CCCC=C12	/	.	/	20.1	.	.
CCN1/C(=C/c2ccc3ccccc3[n+]2CC)C=Cc2ccccc21	.	/	71	/	/	/
CCSc1ccc2nnc(-c3ccc(F)cc3)n2n1	.	.	.	.	60.8	.
COc1ccc(C(=O)/C(C#N)=N/Nc2ccccc2[N+](=O)[O-])cc1	.	.	/	.	62	.
COc1ccc(C)cc1Nc1nc(-c2c[nH]c3ccccc23)cs1	26.8	.	/	.	.	.
Cc1cccc(-n2nnnc2SCC(=O)NCC2(N3CCOCC3)CCCCC2)c1C	.	.	.	.	.	.
NC(=O)CC(NC(=O)c1ccccc1)c1ccc(NCCc2ccc(F)cc2)c([N+](=O)[O-])c1 (stereo not drawn)	.	.	.	?	/	.
C[C@@H]1CN([C@@H](C)CO)C(=O)Cc2cc(NC(=O)C3CC3)ccc2O[C@H]1CN(C)C(=O)Nc1ccc2c(c1)OCO2	/	.	.	.	.	.
COc1cccc(S(=O)(=O)N2C[C@@H]3N[C@H](C2)C3c2ccc(-c3ccccc3OC)cc2)c1 (stereo partly drawn)	/	.	/	.	.	56!
O=C(C[C@@H]1CC[C@H]2[C@@H](COC[C@@H](O)CN2C(=O)c2ccncc2)O1)Nc1ccc(-c2ccccc2)cc1	/	.	.	21	.	.
C[C@@H]1CCCCO[C@H](CN(C)S(=O)(=O)c2ccccc2)[C@@H](C)CN([C@@H](C)CO)C(=O)c2cc(NC(=O)c3ccncc3)ccc2O1	/	.	.	82.7	.	.
CCCc1nc2n[nH]c(N)c2c2c1COC(C)(C)C2	.	/	/	/	49	/
CO[C@H]1O[C@H](CO)[C@@H](OC(=O)Nc2cccc(F)c2)[C@H](OC(=O)Nc2ccccc2)[C@H]1OC(=O)Nc1ccccc1	/	.	.	.	/	.
COCCNc1nc(-c2cc(C)n(CCc3ccc(OC)cc3)c2C)cs1	.	.	.	.	.	.
C[C@H]1CN([C@@H](C)CO)C(=O)Cc2cc(NS(=O)(=O)c3ccc(Cl)cc3)ccc2O[C@H]1CN(C)S(=O)(=O)c1ccc(Cl)cc1	/	.	.	.	.	.

Screening data (PubChem)
